From PMC7862700, “An all-to-all approach to the identification of sequence-specific readers for epigenetic DNA modifications on cytosine”

What was measured:
Assay in all cases: DAPPL (digital affinity profiling via proximity ligation, sequencing); 10 mM Tris-HCl pH 7.5, 50 mM NaCl, 1 mM DTT, 4% glycerol, room temperature, 30 min; GST-TFs on glutathione beads, 16-mer random dsDNA library, 0.1% formaldehyde crosslink after washing; high values mean tight binding
FEV = target: T1, FEV (Homo sapiens, UniProt Q99581 1-238); details: protein: recombinant; tags: N-terminal GST; dsDNA, one strand shown
T1 sequence: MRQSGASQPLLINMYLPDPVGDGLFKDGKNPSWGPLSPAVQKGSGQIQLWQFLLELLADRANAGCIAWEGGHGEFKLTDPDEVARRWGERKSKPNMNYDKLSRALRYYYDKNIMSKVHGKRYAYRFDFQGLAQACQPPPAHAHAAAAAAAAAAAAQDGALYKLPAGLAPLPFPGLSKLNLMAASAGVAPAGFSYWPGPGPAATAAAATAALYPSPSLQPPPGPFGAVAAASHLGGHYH
Method in brief: (§1)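 Human transcription factors carrying a GST fusion were produced in yeast, bound to glutathione beads, tagged with DNA barcodes and pooled together with a tag-only sample. Each pool was held with 200 nmole of a random double-stranded 16-mer DNA library in Tris/NaCl/DTT/glycerol buffer for 30 min at room temperature, then washed, crosslinked in 0.1% formaldehyde, proximity-ligated with BsaI/T4 ligase (1 h, 37 °C), PCR-amplified and sequenced on an Illumina NextSeq500. Binding signal is the read frequency of each hexamer for a given factor divided by its frequency in the tag-only sample.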

ETV5 = ETV5 (Homo sapiens, UniProt P41161 1-510); details: protein: recombinant; tags: N-terminal GST; dsDNA, one strand shown
Method in brief: as §1

HSF1 = HSF1 (Homo sapiens, UniProt Q00613 1-529); details: protein: recombinant; tags: N-terminal GST; chain copies: 3; dsDNA, one strand shown
Method in brief: as §1

SPIC = target: T2, SPIC (Homo sapiens, UniProt Q8N5J4 1-248); details: protein: recombinant; tags: N-terminal GST; dsDNA, one strand shown
T2 sequence: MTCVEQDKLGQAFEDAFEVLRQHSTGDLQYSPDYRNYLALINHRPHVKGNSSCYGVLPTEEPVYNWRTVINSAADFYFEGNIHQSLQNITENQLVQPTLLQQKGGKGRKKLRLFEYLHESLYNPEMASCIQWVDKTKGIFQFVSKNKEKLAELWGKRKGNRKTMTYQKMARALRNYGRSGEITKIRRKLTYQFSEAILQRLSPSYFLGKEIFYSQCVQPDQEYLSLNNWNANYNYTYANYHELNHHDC
Method in brief: as §1

ELF4 = ELF4 (Homo sapiens, UniProt Q99607 1-663); details: protein: recombinant; tags: N-terminal GST; dsDNA, one strand shown
Method in brief: as §1

ELK4 = target: T3, ELK4 (Homo sapiens, UniProt P28324-2 1-405); details: protein: recombinant; tags: N-terminal GST; dsDNA, one strand shown
T3 sequence: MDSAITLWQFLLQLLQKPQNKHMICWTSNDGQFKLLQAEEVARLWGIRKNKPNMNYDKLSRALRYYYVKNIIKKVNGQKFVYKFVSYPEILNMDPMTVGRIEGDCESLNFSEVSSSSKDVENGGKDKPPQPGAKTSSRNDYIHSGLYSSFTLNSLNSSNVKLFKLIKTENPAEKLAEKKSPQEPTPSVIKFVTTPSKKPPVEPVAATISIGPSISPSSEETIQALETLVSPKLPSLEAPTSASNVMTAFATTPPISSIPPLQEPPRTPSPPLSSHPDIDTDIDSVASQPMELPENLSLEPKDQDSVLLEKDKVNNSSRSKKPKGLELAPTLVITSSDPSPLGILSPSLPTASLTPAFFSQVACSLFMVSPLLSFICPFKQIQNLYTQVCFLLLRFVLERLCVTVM
Method in brief: as §1

ETV2 = target: T4, ETV2 (Homo sapiens, UniProt O00321 1-342); details: protein: recombinant; tags: N-terminal GST; dsDNA, one strand shown
T4 sequence: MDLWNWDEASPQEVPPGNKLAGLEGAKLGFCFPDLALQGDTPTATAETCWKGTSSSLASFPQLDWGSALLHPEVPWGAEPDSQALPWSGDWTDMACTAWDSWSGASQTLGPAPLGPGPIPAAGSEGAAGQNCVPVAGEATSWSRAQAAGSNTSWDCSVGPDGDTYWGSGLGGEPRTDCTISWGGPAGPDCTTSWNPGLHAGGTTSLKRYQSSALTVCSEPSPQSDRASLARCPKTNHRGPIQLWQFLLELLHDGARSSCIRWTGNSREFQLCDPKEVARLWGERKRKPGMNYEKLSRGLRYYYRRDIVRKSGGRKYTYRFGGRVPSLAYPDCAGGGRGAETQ
Method in brief: as §1

ELF3 = target: T5, ELF3 (Homo sapiens, UniProt P78545 1-371); details: protein: recombinant; tags: N-terminal GST; dsDNA, one strand shown
T5 sequence: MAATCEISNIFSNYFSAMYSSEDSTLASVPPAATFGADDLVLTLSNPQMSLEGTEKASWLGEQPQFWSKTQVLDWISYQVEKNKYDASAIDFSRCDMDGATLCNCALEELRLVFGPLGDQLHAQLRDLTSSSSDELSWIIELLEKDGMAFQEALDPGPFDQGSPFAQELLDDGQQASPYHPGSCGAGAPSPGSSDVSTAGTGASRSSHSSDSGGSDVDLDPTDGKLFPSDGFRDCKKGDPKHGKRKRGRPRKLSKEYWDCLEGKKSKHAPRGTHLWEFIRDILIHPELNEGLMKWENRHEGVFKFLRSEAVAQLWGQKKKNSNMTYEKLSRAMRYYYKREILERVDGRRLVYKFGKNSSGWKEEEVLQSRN
Method in brief: as §1

CRX = CRX (Homo sapiens, UniProt O43186 1-299); details: protein: recombinant; tags: N-terminal GST; dsDNA, one strand shown
Method in brief: as §1

ETV1 = ETV1 (Homo sapiens, UniProt P50549 1-477); details: protein: recombinant; tags: N-terminal GST; dsDNA, one strand shown
Method in brief: as §1

ERF = target: T6, ERF (Homo sapiens, UniProt P50548 1-548); details: protein: recombinant; tags: N-terminal GST; dsDNA, one strand shown
T6 sequence: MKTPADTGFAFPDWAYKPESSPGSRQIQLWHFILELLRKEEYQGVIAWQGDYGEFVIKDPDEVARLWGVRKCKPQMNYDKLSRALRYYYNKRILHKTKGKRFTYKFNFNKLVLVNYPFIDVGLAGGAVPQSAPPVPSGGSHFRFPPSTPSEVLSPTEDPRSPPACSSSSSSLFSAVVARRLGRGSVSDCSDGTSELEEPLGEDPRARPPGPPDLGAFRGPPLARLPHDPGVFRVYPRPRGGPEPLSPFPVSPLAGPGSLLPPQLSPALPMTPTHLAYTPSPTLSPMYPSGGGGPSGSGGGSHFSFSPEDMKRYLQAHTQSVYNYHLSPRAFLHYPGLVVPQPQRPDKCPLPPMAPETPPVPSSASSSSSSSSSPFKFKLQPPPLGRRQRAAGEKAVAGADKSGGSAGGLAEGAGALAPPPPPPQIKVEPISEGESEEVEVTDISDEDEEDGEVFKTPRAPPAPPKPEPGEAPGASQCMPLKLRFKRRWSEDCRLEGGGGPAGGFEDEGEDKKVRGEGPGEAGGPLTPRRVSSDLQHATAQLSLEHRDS
Method in brief: as §1

ETV3L = target: T7, ETV3L (Homo sapiens, UniProt Q6ZN32 1-361); details: protein: recombinant; tags: N-terminal GST; dsDNA, one strand shown
T7 sequence: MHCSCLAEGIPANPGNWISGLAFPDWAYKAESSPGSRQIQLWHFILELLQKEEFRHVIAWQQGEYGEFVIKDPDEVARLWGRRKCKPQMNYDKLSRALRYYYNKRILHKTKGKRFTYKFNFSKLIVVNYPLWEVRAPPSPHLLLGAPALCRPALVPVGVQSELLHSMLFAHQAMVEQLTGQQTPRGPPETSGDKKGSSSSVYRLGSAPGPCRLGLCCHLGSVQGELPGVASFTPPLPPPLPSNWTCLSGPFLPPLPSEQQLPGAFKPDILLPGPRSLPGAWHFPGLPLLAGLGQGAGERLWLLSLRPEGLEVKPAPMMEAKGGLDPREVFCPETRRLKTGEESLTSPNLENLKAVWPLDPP
Method in brief: as §1

ETS2 = target: T8, ETS2 (Homo sapiens, UniProt P15036 1-469); details: protein: recombinant; tags: N-terminal GST; dsDNA, one strand shown
T8 sequence: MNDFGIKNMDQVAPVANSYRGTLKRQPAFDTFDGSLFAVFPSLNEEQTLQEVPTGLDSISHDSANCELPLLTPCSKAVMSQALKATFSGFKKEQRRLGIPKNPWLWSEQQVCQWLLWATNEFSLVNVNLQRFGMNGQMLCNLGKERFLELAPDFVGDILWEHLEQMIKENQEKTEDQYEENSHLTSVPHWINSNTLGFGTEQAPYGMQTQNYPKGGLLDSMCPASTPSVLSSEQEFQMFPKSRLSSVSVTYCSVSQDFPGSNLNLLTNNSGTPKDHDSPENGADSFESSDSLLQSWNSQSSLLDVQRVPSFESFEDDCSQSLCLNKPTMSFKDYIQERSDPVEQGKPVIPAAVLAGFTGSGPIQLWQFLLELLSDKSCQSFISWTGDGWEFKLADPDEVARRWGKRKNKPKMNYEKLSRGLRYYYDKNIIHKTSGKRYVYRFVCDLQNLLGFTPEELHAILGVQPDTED
Method in brief: as §1

SPDEF = target: T9, SPDEF (Homo sapiens, UniProt O95238 1-335); details: protein: recombinant; tags: N-terminal GST; dsDNA, one strand shown
T9 sequence: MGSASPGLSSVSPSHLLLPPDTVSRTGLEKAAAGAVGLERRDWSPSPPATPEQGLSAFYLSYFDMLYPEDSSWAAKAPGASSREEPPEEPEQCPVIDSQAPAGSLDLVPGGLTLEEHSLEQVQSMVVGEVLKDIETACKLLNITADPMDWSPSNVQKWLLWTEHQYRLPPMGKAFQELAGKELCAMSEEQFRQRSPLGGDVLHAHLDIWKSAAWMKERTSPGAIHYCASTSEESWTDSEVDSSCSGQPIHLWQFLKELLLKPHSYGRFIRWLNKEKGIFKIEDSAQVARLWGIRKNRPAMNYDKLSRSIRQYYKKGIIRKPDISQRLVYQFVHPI
Method in brief: as §1

ETV7 = target: T10, ETV7 (Homo sapiens, UniProt Q9Y603 1-341); details: protein: recombinant; tags: N-terminal GST; dsDNA, one strand shown
T10 sequence: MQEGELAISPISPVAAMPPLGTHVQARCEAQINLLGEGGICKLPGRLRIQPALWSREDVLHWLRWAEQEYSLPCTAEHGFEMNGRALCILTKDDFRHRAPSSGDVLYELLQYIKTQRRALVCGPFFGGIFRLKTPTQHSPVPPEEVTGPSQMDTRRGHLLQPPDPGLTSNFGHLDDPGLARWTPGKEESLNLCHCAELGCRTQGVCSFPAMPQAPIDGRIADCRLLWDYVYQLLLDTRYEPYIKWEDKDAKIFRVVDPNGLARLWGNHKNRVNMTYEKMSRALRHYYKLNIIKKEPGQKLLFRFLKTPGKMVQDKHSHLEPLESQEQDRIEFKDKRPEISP
Method in brief: as §1

ELF5 = target: T11, ELF5 (Homo sapiens, UniProt Q9UKW6-2 1-255); details: protein: recombinant; tags: N-terminal GST; dsDNA, one strand shown
T11 sequence: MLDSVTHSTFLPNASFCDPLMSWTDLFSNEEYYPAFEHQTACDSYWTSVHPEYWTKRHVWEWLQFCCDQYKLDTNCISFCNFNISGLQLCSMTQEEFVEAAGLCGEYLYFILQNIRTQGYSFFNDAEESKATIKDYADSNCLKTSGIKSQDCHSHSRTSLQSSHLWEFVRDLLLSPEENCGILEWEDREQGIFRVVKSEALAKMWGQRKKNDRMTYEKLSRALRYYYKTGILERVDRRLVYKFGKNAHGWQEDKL
Method in brief: as §1

ETV3 = target: T12, ETV3 (Homo sapiens, UniProt P41162-2 1-143); details: protein: recombinant; tags: N-terminal GST; dsDNA, one strand shown
T12 sequence: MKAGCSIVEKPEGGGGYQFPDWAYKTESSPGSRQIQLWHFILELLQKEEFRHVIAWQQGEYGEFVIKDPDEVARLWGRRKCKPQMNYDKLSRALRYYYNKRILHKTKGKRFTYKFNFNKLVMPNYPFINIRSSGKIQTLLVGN
Method in brief: as §1

ETV6 = ETV6 (Homo sapiens, UniProt P41212 1-452); details: protein: recombinant; tags: N-terminal GST; dsDNA, one strand shown
Method in brief: as §1

Chain of ETV6 (P41212 whole entry): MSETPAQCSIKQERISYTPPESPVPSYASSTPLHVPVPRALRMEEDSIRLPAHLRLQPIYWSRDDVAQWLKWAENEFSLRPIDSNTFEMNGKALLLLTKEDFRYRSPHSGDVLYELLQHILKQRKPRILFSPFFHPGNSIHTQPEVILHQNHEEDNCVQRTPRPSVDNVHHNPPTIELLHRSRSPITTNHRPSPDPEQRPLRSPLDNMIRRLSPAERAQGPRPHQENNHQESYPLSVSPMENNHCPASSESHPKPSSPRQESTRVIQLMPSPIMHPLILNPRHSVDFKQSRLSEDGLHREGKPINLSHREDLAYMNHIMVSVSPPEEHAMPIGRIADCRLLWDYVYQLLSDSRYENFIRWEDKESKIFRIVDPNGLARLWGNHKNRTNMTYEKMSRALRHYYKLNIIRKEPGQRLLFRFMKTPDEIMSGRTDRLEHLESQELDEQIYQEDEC
Chain of ELF4 (Q99607 whole entry): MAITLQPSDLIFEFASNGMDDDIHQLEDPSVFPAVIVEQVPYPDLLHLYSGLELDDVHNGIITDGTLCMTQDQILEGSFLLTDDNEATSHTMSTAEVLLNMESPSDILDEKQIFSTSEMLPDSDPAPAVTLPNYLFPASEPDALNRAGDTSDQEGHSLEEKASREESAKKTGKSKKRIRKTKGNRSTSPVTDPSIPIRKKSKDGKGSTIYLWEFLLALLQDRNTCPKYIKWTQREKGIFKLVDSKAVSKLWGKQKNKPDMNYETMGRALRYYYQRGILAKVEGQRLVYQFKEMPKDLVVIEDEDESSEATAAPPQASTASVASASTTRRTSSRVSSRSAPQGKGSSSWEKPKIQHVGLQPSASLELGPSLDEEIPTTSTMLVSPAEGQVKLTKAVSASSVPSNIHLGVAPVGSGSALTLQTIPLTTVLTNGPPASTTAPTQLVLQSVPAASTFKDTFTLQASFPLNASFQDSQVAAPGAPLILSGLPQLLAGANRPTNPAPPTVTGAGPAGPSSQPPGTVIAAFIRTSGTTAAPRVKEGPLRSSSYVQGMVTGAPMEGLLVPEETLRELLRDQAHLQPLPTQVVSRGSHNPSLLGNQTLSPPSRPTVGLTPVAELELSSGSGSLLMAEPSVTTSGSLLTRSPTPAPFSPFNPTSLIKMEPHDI
Chain of ETV1 (P50549 whole entry): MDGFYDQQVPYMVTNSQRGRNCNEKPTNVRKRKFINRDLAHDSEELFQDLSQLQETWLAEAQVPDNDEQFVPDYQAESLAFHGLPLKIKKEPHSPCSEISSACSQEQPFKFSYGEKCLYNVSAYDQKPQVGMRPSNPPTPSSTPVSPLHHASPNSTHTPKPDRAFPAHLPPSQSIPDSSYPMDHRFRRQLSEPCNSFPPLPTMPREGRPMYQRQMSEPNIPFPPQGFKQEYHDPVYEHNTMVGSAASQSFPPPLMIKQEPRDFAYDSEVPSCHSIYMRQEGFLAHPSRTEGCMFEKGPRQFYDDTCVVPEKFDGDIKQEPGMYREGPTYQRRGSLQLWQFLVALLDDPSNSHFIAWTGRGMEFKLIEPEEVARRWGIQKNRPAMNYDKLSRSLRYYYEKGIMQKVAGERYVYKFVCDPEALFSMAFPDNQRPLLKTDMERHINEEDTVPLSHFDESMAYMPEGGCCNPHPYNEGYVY
Chain of HSF1 (Q00613 whole entry): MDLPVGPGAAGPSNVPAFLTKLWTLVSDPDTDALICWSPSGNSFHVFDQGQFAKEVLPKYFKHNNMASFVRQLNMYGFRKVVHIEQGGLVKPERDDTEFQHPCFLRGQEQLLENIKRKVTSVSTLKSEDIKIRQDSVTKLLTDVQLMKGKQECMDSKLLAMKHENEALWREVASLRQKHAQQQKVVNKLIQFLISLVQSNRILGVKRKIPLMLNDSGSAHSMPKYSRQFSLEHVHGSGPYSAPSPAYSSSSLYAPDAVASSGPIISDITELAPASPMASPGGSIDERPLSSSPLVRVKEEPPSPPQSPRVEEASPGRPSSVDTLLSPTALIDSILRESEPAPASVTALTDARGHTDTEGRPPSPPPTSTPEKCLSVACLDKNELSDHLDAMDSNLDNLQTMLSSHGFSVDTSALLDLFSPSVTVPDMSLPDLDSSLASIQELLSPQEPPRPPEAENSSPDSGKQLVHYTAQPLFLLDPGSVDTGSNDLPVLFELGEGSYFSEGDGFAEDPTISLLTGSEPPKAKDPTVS
Chain of CRX (O43186 whole entry): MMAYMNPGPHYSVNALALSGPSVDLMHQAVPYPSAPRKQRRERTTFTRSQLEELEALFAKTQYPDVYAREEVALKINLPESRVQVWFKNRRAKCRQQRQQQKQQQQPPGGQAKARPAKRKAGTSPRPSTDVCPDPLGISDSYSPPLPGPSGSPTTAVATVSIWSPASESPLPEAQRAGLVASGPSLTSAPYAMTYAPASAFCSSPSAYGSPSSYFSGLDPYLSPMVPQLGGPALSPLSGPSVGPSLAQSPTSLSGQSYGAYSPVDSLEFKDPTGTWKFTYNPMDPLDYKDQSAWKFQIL
Chain of ETV5 (P41161 whole entry): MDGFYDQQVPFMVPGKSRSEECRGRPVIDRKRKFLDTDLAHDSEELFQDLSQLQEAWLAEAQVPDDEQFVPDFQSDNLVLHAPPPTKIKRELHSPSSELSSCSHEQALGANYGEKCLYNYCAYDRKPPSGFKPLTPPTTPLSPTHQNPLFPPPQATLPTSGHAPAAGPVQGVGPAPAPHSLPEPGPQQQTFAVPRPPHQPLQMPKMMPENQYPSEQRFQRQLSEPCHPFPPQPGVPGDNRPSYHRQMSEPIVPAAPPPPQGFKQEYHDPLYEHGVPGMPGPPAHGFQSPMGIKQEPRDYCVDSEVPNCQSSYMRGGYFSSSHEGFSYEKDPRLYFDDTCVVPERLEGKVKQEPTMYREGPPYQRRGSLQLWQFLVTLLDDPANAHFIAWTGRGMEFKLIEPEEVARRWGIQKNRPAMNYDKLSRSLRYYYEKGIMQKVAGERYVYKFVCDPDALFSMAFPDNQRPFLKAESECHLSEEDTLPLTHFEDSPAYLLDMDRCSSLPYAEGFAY

Sequence: CCCAAT
- binding signal (FEV): 1.27 fold enrichment (6-mer frequency, TF over GST control)
- binding signal (ETV5): 1.34 fold enrichment (6-mer frequency, TF over GST control)
- binding signal (HSF1): 1.1 fold enrichment (6-mer frequency, TF over GST control)
- binding signal (SPIC): 1.27 fold enrichment (6-mer frequency, TF over GST control)
- binding signal (ELF4): 1.32 fold enrichment (6-mer frequency, TF over GST control)
- binding signal (ELK4): 1.24 fold enrichment (6-mer frequency, TF over GST control)
- binding signal (ETV2): 1.3 fold enrichment (6-mer frequency, TF over GST control)
- binding signal (ELF3): 1.32 fold enrichment (6-mer frequency, TF over GST control)
- binding signal (CRX): 1.19 fold enrichment (6-mer frequency, TF over GST control)
- binding signal (ETV1): 1.19 fold enrichment (6-mer frequency, TF over GST control)
- binding signal (ERF): 1.18 fold enrichment (6-mer frequency, TF over GST control)
- binding signal (ETV3L): 1.27 fold enrichment (6-mer frequency, TF over GST control)
- binding signal (ETS2): 1.22 fold enrichment (6-mer frequency, TF over GST control)
- binding signal (SPDEF): 1.29 fold enrichment (6-mer frequency, TF over GST control)
- binding signal (ETV7): 1.15 fold enrichment (6-mer frequency, TF over GST control)
- binding signal (ELF5): 1.23 fold enrichment (6-mer frequency, TF over GST control)
- binding signal (ETV3): 1.18 fold enrichment (6-mer frequency, TF over GST control)
- binding signal (ETV6): 1.28 fold enrichment (6-mer frequency, TF over GST control)
